# VDR inh: inhibitors of human vitamin D receptor; P11473; VDR-SRC2-3 peptide fluorescence polarization, 2 h; Potency, µM, for the others: max response, negative = inhibition, most hits filed as inhibitors; 400,000 tested, 0.93% active; AID 504847; also: potency is read from the fitted curve at half-maximal effect
# Target sequence (P11473 whole entry, looked up): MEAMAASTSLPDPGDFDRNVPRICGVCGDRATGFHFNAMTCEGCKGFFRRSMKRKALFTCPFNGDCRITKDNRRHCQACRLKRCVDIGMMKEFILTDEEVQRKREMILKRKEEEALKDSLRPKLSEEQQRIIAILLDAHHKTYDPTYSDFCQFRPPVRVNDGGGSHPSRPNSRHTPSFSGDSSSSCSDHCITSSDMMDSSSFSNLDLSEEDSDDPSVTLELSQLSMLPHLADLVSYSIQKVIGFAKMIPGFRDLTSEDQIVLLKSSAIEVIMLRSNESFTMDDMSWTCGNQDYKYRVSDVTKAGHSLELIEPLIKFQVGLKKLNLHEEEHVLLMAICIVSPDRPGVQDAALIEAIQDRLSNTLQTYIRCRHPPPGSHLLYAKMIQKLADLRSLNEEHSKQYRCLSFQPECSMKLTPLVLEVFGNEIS
#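 After 23 nl compound addition and a short centrifugation, plates sat for 2 hours at ambient temperature; polarization of fluorescence then indicated loss of VDR binding to peptide SRC2-3.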
# CCT modulator: changes cytosolic chaperonin activity; purified chaperonin ATPase assay, HTRF ADP detection, 30 min; activity change, % (concentration not given with the values), hits read low; 360,000 tested, 0.3% active; in the data active = activity change below about -30%
#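 First, chaperonin was dispensed at 40 nM or 20 nM final depending on batch activity. Next, compounds were pinned at 76 uM and ATP added at 10 uM. After 30 min at 37 °C, ADP detection reagents ran 30 min at ambient temperature.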
# PLK1 PBD inh: blocks phosphopeptide binding to human PLK1 polo-box domain; Potency, µM, inactives show max response, negative = inhibition, actives largely listed as inhibitors; 360,000 tested, 2.8% active; Plk1 PBD binding of FITC phosphopeptide, fluorescence polarization; AID 720504; also: potency is read from the fitted curve at half-maximal effect; series mostly up to about 57 µM; nearly all actives have a fitted effect of over 65% in size
# Mm-Cpn inhibitor: M. maripaludis TRiC chaperonin inhibition | Potency, µM (titrated, usually from 76.9 µM), inactives show top-dose activity, negative = inhibition, actives largely listed as inhibitors | 330,000 tested, 0.031% active | AID 504842 | purified Mm-Cpn ATPase, ADP Transcreener TR-FRET; also: potency is read from the fitted curve at half-maximal effect; nearly all actives have a fitted effect of over 80% in size
#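 TR-FRET (320 nm excitation; 590 and 665 nm emission) reports ADP made from 10 uM ATP by 25 nM enzyme; compounds were preincubated 10 min, reaction run 30 min, both at 37°C.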
# Sfp PPTase inh: blocks B. subtilis Sfp PPTase activity | Q9F4F7 | Biochemical Sfp PPTase activity, qHTS | Potency, µM, for inactives: largest response in the series, negative = inhibition, usual class: inhibitors | 310,000 tested, 3.5% active;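 also: the enzyme is Sfp with the accession as filed and its product quenches rhodamine fluorescence; potency is read from the fitted curve at half-maximal effect; 0% = enzyme reaction without inhibitor and -100% = no enzyme wells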
#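 With Hepes-Na pH 7.6 buffer containing 10 mM MgCl2, Sfp (15 nM) modified BHQ-2-YbbR (12.5 uM) using rhodamine-CoA (5 uM). Two reads 30 minutes apart at 525/598 nm yielded each well's rate.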
# G9a inh: blocks human histone lysine methyltransferase G9a | Q96KQ7 | Potency, µM (highest dose often 102 µM), inactives show at the top dose activity, negative = inhibition, actives largely listed as inhibitors | G9a H3K9 monomethylation, AlphaScreen, 2 h | 350,000 tested, 8.8% active; also: potency is read from the fitted curve at half-maximal effect; nearly all actives have a fitted effect of over 75% in size
# Target sequence (Q96KQ7 913-1193 limits assumed): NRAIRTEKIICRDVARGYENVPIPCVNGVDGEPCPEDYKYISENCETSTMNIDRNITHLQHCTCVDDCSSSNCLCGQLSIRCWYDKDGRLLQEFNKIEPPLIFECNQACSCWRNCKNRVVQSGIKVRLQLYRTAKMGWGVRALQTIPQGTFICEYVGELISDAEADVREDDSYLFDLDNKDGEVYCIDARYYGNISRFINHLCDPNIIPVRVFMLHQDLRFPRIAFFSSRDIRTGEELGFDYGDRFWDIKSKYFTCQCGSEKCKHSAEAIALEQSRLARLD
#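 Enzyme 20 nM + cpd, 15 min RT; add b-H3K9 pep 500 nM / SAM 20 uM; 2 h RT; anti-H3K9me1 Ab 0.5 ug/mL + SA donor / anti-rabbit acceptor beads 20 ug/mL each, 10 min; AlphaScreen read.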
# * = called active by the depositor; ? = inconclusive; / = no result given; [ ] = another dose, or the depositor's remark. In the library only some 10% were active in any assay of this set; here they are far more common. Unless noted, calls follow the shape of the dose curve; as a rule, active = well fitted curve in the direction sought with a large enough effect; inconclusive = small, poorly fitted or top-dose-only effect, or another doubt; inactive = no such curve, though single readings can be large; an effect the other way counts as inactive or inconclusive. Unless noted, % is scaled to controls: 0 for no effect and ±100 for the full control effect.
SMILES,VDR inh,CCT modulator,PLK1 PBD inh,Mm-Cpn inhibitor,Sfp PPTase inh,G9a inh
Clc1cnc(N/N=C/c2ccco2)c(Cl)c1,-16%,0,-5%,1%,79µM*,-10%[59 µM]
C=CCNc1oc(-c2ccco2)nc1S(=O)(=O)c1ccccc1,-13%,2,-17%,0%,-19%,25µM*
COc1ccc(N2CCN(S(=O)(=O)CCNC(=O)c3ccc(C(F)(F)F)cc3)CC2)cc1,1%,/,/,/,/,10%[59 µM]
CC(C)=NOc1nc(N(C)C)nc(N2CCOCC2)n1,?,-2,30µM*,1%,-3%,27%
Cc1ccc2cc(CN(C(=O)c3ccco3)c3cccc(C)c3C)c(=O)[nH]c2c1,?,-1,?,-7%,32µM*,?
COc1ccc(CCn2c(=S)[nH]c(=O)c3c(C)cc(C)nc32)cc1OC,-15%,/,/,/,/,/
Cc1ccc(SC[C@H](Cc2ccccc2)N2CCN(CC(C)C)CCC2=O)cc1,-24%,-2,-9%,-1%,0%,4%[12.7 µM]
Cc1c(NC(=O)Oc2ccccc2)sc(=S)n1C,-5%,-2,15µM*,0%,56µM*,45µM*
CC1=NN(c2ccccc2)C(=O)C1N=Nc1ccccc1 (configuration not stated),-8%,-4,-2%,3%,18%,0.89µM*
CCOC(=O)C1=C[C@@H](C(=O)OCC)[C@@H]2C3=C(C(=O)C2(C)C)[C@H](c2ccccc2)[C@@H]2C(=O)N(c4ccccc4)C(=O)[C@@H]2[C@@H]3C1,?,/,/,/,10%,/
CN1CCN(CC(O)Cn2c3ccccc3c3ccccc32)CC1 (configuration not stated),8%,-3,-11%,-1%,50µM*,1.8µM*
Oc1ccccc1C(=S)N1CCCCC1,-22%,-3,27µM*,0%,-28%,10µM*
NCC(O)C1CCCCCCC1 (configuration not stated),-2%,/,/,/,/,-10%[59 µM]
COc1cccc(Cn2c(=O)c(-c3ccc(Cl)cc3)nc3cnc(N(C)C)nc32)c1,-5%,/,/,/,23%,19%[12.7 µM]
CC(C)CCNC(=O)Cn1nc(N2CCN(c3ccccc3)CC2)ccc1=O,0%,/,/,/,/,8%[59 µM]
Cc1ccc2nc3c(nc2c1C)C(O)=C3O,?,2,11µM*,-2%,-16%,13µM*
COc1cc([N+](=O)[O-])ccc1NC(=O)CN1CCc2cc(OC)c(OC)cc2C1,-22%,0,-10%,-3%,-1%,28µM*
CCn1c(=O)c2cc(C(=O)NCc3ccc(F)cc3Cl)sc2c2ccccc21,-9%,/,/,/,/,-12%[59 µM]
COc1ccccc1C(=O)NCc1ccc2c(c1)CCN2C(=O)c1ccncc1,14%,/,/,/,/,7%[59 µM]
COc1cc(NC(=O)c2ccc(Cl)cc2)c(OC)cc1NC(=O)CN1CCOCC1,5%,-3,-5%,0%,-1%,-18%
Cc1cccc(OCCn2c(-c3ccco3)nc3ccccc32)c1,-9%,-1,-13%,-1%,?,?
O=C(O)Cn1cccc1C(=O)c1ccccc1,-15%,2,-10%,-4%,21%,56µM*
Cc1ccccc1NS(=O)(=O)c1ccc2[nH]c3c(c2c1)CCCCC3,4%,/,/,/,/,?
CC(C)CC1C(C#N)=C(N)SC(N)=C1C#N,?,0,25%,-3%,?,?
Cc1cc(-n2c(C)cc(C(=O)CCl)c2C)no1,-8%,1,13µM*,-1%,11%,50µM*
SMILES,VDR inh,CCT modulator,PLK1 PBD inh,Mm-Cpn inhibitor,Sfp PPTase inh,G9a inh
O=c1[nH]c(CN2CCN(c3ccc(O)cc3)CC2)nc2scc(-c3ccc(Cl)cc3)c12,-9%,1,5%,-2%,7%,3.2µM*
Cc1csc2nc(CNC(=O)CCC(=O)O)cn12,-27%,-1,-2%,1%,6%,50µM*
O=C(c1cccc(S(=O)(=O)N2CCOCC2)c1)N(Cc1nnc(-c2ccccc2Cl)o1)C1CC1,-4%,1,-7%,-3%,/,50µM*
CCN=c1scc(-c2ccco2)n1/N=C/c1ccc(OC)c(O)c1,-20%,0,-21%,/,50µM*,14µM*
COc1ccccc1Cc1c(-c2ccco2)nc2ccc(Br)cn12,/,0,13µM*,/,/,/
CCN=c1scc(C)n1/N=C/c1cc(Br)c(O)c(Br)c1,-15%,1,?,0%,?,10µM*
COc1cc(C)nc(Nc2nc(C)c(C(C)=O)s2)n1,-14%,0,3µM*,0%,-1%,-9%
O=C(NCC1CCCCC1)C1(CC2CC(c3ccc(Cl)cc3)=NO2)CCNCC1 (configuration not stated),-9%,-6,-5%,0%,-6%,45µM*
C=CCNC(=S)NNc1nc2c(c(=O)[nH]1)C1(CCCCC1)Cc1ccccc1-2,35%,-3,-26%,4%,?,14µM*
COc1cc(C(=O)Oc2c(OC)cc(C(=S)N3CCOCC3)cc2OC)cc(OC)c1OC,-1%,-2,-1%,2%,9%,?
COc1ccc(NC(=O)CSc2nnc(-c3cccs3)o2)cc1,3%,/,/,/,/,-2%[59 µM]
O=C(NCCN1CCOCC1)c1ccc([N+](=O)[O-])cc1[N+](=O)[O-],-5%,-1,-1%,2%,-11%,-14%[59 µM]
Cc1ccc2c(c1)C(=O)CCN2,-25%,1,-7%,0%,3%,?
CNC(=O)c1c(NC(=O)c2ccco2)sc2c1CCCC2,-4%,-2,-2%,-3%,-8%,/
c1nc(SSc2ncnc3nc[nH]c23)c2[nH]cnc2n1,25µM*,-1,0.84µM*,/,/,/
Cc1ccc(NC(=O)C(C)n2nnc3sc4c(c3c2=O)CCCC4)cc1Cl (configuration not stated),10%,/,/,/,/,?
Cc1ccc(/C=C/C(=O)c2ccccc2O)cc1,?,1,-5%,0%,-17%,/
C/C(=N\NC(=O)c1ccccc1C)c1cccc([N+](=O)[O-])c1,5%,-1,-12%,2%,10%,-1%[59 µM]
CCc1ccc(OCC(=O)NN2Cc3ccccc3C2=N)cc1,-8%,-2,-14%,-3%,17%,45µM*
CC(O)[C@H]1CN=C(N)N1CC1CCCCC1 (some centres not stated),?,-1,27µM*,/,/,/
O=C(Oc1cc(-c2ccccc2)no1)c1ccc(Cl)cc1,6%,-1,24µM*,-6%,-5%,79µM*
Nc1ccc(S(=O)(=O)Nc2cnc3ccccc3n2)cc1,3%,-2,-7%,1%,9%,7%[59 µM]
Cc1ccc(C(=O)C[n+]2ccccc2)cc1,-15%,-1,-2%,0%,8%,14µM*
C=CCN(C(C(=O)OC)C(C)C)S(=O)(=O)C=C (configuration not stated),-3%,/,/,/,23%,/

# Screening results: PubChem, National Center for Advancing Translational Sciences (NCATS)
